Experimental data published in PubChem BioAssay.
Unmarked numbers belong to inactive results. The rule behind the calls is not given here.

Target: Pantothenate synthetase (Mycobacterium tuberculosis (strain ATCC 25618 / H37Rv)) (UniProt P9WIL5)
Assay: Recombinant Mtb pantothenate synthetase (PanC) inhibitors, coupled enzyme, confirmatory (AID 375);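 note: 0% = full reaction with vehicle and 100% = no enzyme background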
Conditions: coupled enzyme assay; at 10 µM, hits give high values

Pantothenate synthetase (Mycobacterium tuberculosis (strain ATCC 25618 / H37Rv)), sequence (P9WIL5 whole entry, looked up): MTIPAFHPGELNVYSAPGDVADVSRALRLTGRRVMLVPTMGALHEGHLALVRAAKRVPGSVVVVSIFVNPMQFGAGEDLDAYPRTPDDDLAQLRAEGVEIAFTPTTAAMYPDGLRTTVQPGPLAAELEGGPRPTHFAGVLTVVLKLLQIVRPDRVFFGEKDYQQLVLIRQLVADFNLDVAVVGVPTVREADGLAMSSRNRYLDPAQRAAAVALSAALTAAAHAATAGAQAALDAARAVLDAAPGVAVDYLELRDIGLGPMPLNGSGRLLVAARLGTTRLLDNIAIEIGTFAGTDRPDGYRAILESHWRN

SMILES	inhibition
COc1ccc(OC)c(Nc2nc(-c3sc(N)nc3C)cs2)c1	0%
Cc1nnc(SCc2cnc(-c3ccccc3)o2)[nH]c1=O	0%
O=C(Nc1ccccc1C(=O)N1CCOCC1)c1cccc(S(=O)(=O)N2CCCC2)c1	0%
COc1ccc(C2CC(=O)C(C=NCCCN3CCOCC3)=C(O)C2)cc1 (centres undefined)	0%
O=C(O)c1cccc(COCC(F)(F)C(F)F)c1	0%
CCCCOc1ccccc1C(=O)NCCCC(=O)O	0%
O=C(NCc1ccc2c(c1)OCO2)C1CCCN(S(=O)(=O)c2cccc3cccnc23)C1 (centres undefined)	0%
Cc1nc(CNS(=O)(=O)c2cccc(F)c2)cs1	0%
COc1ccc(C)cc1S(=O)(=O)N(C)CC(=O)Nc1ccc2c(c1)OCO2	0%
CCN(CC)CC(=O)Nc1ccc(-c2nc3cc(NC(=O)CN(CC)CC)ccc3o2)cc1	7%
NCc1ccc(S(N)(=O)=O)cc1	2%
O=C(O)CCc1cc(I)c(Oc2ccc(O)c(I)c2)c(I)c1	8%
O=C1c2ccccc2C(Nc2ccc(F)cc2F)N1CCN1CCOCC1 (centres undefined)	0%
N=c1c[n+](N2CCOCC2)[n-]o1	0%
O=C1CC(C(=O)Nc2ccc(Br)cc2)C2(CCCC2)O1 (centres undefined)	1%
COC(=O)CCC(=O)Nc1cccc(Br)c1	0%
Fc1ccc(Cn2nnc(-c3ccc(CN4CCOCC4)cc3)n2)cc1	0%
CN(Cc1ccccc1)Cc1nc2c([nH]1)c(=O)[nH]c(=O)n2C	7%
COc1ccc2c(-c3cccnc3)cc(=O)[nH]c2c1	6%
CCN=C1SC(CC(=O)Nc2ccccc2)C(=O)N1CC (centres undefined)	5%
Nc1nc2sc3c(c2c(=O)s1)CCCC3	0%
Cc1c(C(=O)NCc2ccccn2)sc2nc(-c3ccc(F)cc3)cn12	0%

SMILES	inhibition
Cc1nc(C)c(C(=O)OCC(=O)N2CCN(c3ccccc3)CC2)s1	0%
c1ccc(-c2noc(C3CCCCC3)n2)nc1	0%
CCOc1ccccc1C(=O)NC(C)c1ccc2c(c1)OCO2 (centres undefined)	0%
Cc1ccc(-n2c(Cc3cccn3C)nnc2SCC(=O)NCc2ccc3c(c2)OCO3)cc1	0%
COc1ccccc1C(=O)NCC(=O)Nc1ccccc1	0%
COc1ccc(S(=O)(=O)N2CCCC(C(=O)NCc3ccccn3)C2)cc1 (centres undefined)	7%
Cc1cc(C(=O)N2CCCc3ccccc32)no1	3%
CCc1nnc(NC(=O)CN2CCN(c3ccccc3OC)CC2)s1	4%
CCOC(=O)c1c(NC(=O)Cn2c(=O)oc3ccccc32)oc(C)c1C(C)=O	0%
CCOC(=O)N1CCN(Cc2nc3c(c(=O)[nH]c(=O)n3C)n2Cc2cc(C)ccc2C)CC1	0%
O=c1ccc(S(=O)(=O)N2CCC(Cc3ccccc3)CC2)c[nH]1	0%
Cc1[nH]c2ccccc2c1Cc1nnc(SCC(=O)NCc2ccco2)o1	1%
Cc1cccc(N2CCN(C(=O)c3ccc(NS(=O)(=O)c4c(C)noc4C)cc3)CC2)c1C	0%
CC(C)OC(=O)CCCCCN1C(=O)CSC1=S	1%
COc1ccc(/C=C/C(=O)Nc2ccccc2C(=O)O)cc1OC	0%
CCCCc1cc(=O)oc2cc(OCC(=O)N(CC)CC)c(Cl)cc12	0%
Cc1coc(NC(=O)CSc2nc(-c3ccncc3)cc(C(F)(F)F)c2C#N)n1	0%
O=C(NCc1cccnc1)C1c2ccccc2C(=O)N1Cc1ccco1 (centres undefined)	1%
CCOC(=O)N1CCC(n2c(=S)[nH]c3cc(OC)c(OC)cc3c2=O)CC1	2%
CCOC(=O)C1=C(C)N(C)C(C)=C(C(=O)OCC)C1c1cccnc1	2%
CSc1cccc(NC(=O)C2CCN(S(=O)(=O)c3ccc(F)cc3)CC2)c1	0%
CCC(C)(C)n1nnnc1C(c1ccncc1)N1CCN(c2cccc(OC)c2)CC1 (centres undefined)	0%

SMILES	inhibition
COCc1[nH]nc2c1C(C1C=CCCC1)C(C#N)=C(N)O2 (centres undefined)	0%
NC(=O)CSCc1ccc(Br)cc1	0%
CCOC(=O)C1=C(C)NC(C)=C(C(=O)OCC)C1C(=O)OC1CCOC1=O (centres undefined)	13%
CCSc1nc(-c2ccc(OC)cc2)ccc1C#N	1%
CCOc1ncccc1C(=O)OCC(=O)N1CC(=O)Nc2ccccc21	0%
CC(=O)Nc1ccc(S(=O)(=O)N2CCC(NC(C)=O)(c3cccc(F)c3)CC2)cc1	0%
O=C(NCc1cccs1)C1CC(=O)N(c2ccccc2)C1 (centres undefined)	0%
Cc1cc(C)n(S(=O)(=O)Cc2ccccc2)n1	0%
CCN(CC)c1ccc(NC(=O)c2[nH]c(C)c(C(C)=O)c2C)c(C)c1	0%
O=C1OC(c2ccc(O)cc2)(c2ccc(O)cc2)c2ccccc21	4%
CCOCC(=O)Nc1c(C(=O)Nc2ccc(OC)cc2OC)oc2ccccc12	0%
CC(C)OC(=O)c1cccc(C(=O)O)n1	4%
O=C1C/C(=C/NCc2ccccc2)C(=O)N1	3%
O=C(NCC1CCCO1)c1cccc(N2CCCC2=O)c1 (centres undefined)	0%
O=C(CSc1nnc(-c2ccccc2)o1)N1CCc2ccccc2C1	0%
COc1ccc(-c2cc3n(n2)CCc2nc4ccccc4n2-3)cc1	0%
CCN(CC)C(=O)Oc1ccc(NC(C)=O)cc1	0%
O=C(Nc1ccncc1)C1CCCN(S(=O)(=O)c2cccc3cccnc23)C1 (centres undefined)	0%
Cc1ccc(Cc2c(C)nc3c(C(=O)O)cnn3c2C)cc1	4%
CCOc1ccc(OCc2cccc(C(=O)N3CCCC3)c2)cc1	6%
